# Pf Dd2 growth: inhibitors of Plasmodium falciparum Dd2 growth | P. falciparum Dd2 growth, SYBR Green, 72 h | Potency, µM (top dose mostly 28.9 µM), hits mostly inhibitors | 4.3% of 120,000 active | AID 1347417; active = well fitted inhibition curve with a large enough effect; note: nearly all actives have a fitted effect of over 65% in size
#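 Infected erythrocytes (Dd2, 0.3% parasitemia, 2.5% hematocrit final) are added to compound in RPMI-1640/Albumax II medium, grown 72 h at 37C in low oxygen, then lysed with saponin/Triton-X containing SYBR Green and read by fluorescence.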
# Hits are given with their value; . = inactive; ! = a repeat was not active; [ ] = another dose, or the depositor's remark. Shown is part of a subset that was picked to be rich in hits.
SMILES,Pf Dd2 growth
CCc1ccc(C(=O)N2CCN(C(=O)c3nnn4c3COC(c3ccc(F)cc3)C4)CC2)cc1 (stereo not given),.
CN(C)c1ccc(-c2ccnc(N[C@H]3CO[C@H]4[C@@H]3OC[C@H]4OC(=O)NC3CCCCC3)n2)cc1,.
Cn1nc(C2CCN(C(=O)c3ccc4ccccc4n3)CC2)c2c1CCOC2,.[5.79 µM]
CC(C)(C)OC(=O)N1CCC(c2c(C(=O)NCCN3CCC(Cc4ccccc4)CC3)cnn2-c2ccccc2)CC1,2.8µM
COc1cccc(CC(=O)N2CCc3nn(C)c(=O)n3CC2)c1,.
CC(C)(C)CNC1(Cc2cc(-c3ccccn3)on2)COC1,.
CN1CCN(c2ccc3ncc(Nc4ccc(OC(F)(F)F)cc4)n3n2)CC1,3.5µM
CC[C@H]1CN(C(=O)C2CC2)CC[C@H]1CC(=O)NC1CC1,.
Cc1noc2ncnc(N3CCCC(C(=O)NCCC(C)C)C3)c12 (stereo not given),.
Cc1ccc2c(c1)N1C(=O)OC[C@@H]1CCN(C(=O)CC(C)C)C2,.
CC1=C(C(N)=O)C(c2ccc(F)cc2)n2nc(-c3ccc(N(C)C)cc3)nc2N1 (stereo not given),10µM
Cc1ccc(C(=O)N2CCN(c3nnc4cccc(C)n34)CC2)cc1F,.
COCCNc1ncccc1-c1noc([C@@H]2CCCN2Cc2ccccc2OC)n1,7.94µM
Cc1noc(-c2ccccc2Cl)c1C(=O)NCc1ccc(F)cc1F,.
CCOc1cccc(CNc2ccc(O)cc2)c1OCc1ccccc1Cl,.[5.79 µM]
CCOc1ccc2oc(=O)cc(CN3CCN(C(=O)c4cccc(Cl)c4)CC3)c2c1,.
COc1cc(C)c2c(c1C)C[C@H](C(C)C(=O)N1CCSCC1)CC2 (stereo not given in full),.
COc1ccc(-c2nnc(C[C@@H]3C[C@@H](C(C)C)[C@H](CN(C)CCc4ccccn4)C=C3C)o2)cc1,11µM
CN(C)C[C@@H]1CN(C)C[C@H]1NS(=O)(=O)c1ccc2c(c1)CCCC2,3.16µM
CN1c2cc(C(=O)N3CCN(c4ccccc4F)CC3)ccc2C(=O)N2CCCCCC21 (stereo not given),.
COCC1CN(C2CCC2)CC12CCN(C(=O)c1cn(C)cn1)CC2 (stereo not given),.
CNC(=O)[C@@H]1CN(C(=O)c2ccc(C)c(C)c2)C[C@H]1CO,.
CC(=O)NCC(=O)N1CCCC2(COc3ccccc3[S+](=O)([O-])N2)C1 (stereo not given),.
CNC(=O)c1cc(-c2cnn(C)c2)cc2c1OCCN2Cc1cccnc1,.
CNC(=O)c1ccc2c(c1)NC(C)(CCCCc1ccccc1)CO2 (stereo not given),.
SMILES,Pf Dd2 growth
CC(C)Cn1nc2n(c1=O)CCN(S(=O)(=O)c1cccc3cccnc13)CC2,.
CCN(CC)c1cc(CCC(=O)N2CCC(COC)CC2)ccn1,.
CCN1CCN(c2cc3c(cc2F)c(=O)c(S(=O)(=O)c2ccccc2)cn3C)CC1,.
CN1C(=O)C(c2ccccc2)CC12CCN(S(=O)(=O)N(C)C)CC2 (stereo not given),.
COCCC(=O)N1CCCN(S(=O)(=O)c2ccccc2)CCC(=O)NCC1,.
O=C1CCN(C(=O)c2cccnc2)CCCC(C(=O)NCCCc2ccccc2)CCN1 (stereo not given),.
COCCN(C)C(=O)C1(C)CN(Cc2ccccc2)Cc2ccc(NCC(C)C)nc21 (stereo not given),.
Cc1ccn2c(Nc3ccccc3C)c(-c3ccccn3)nc2c1,3.16µM
CCc1n[nH]c(CC2CCN(C(=O)COc3ccc(C)cc3)CC2)n1,.
O=C(O)[C@H]1C[C@H](C(=O)NCc2ccccn2)CN(C(=O)CC2CCCC2)C1,.
c1ccc(-n2cnnc2CC2CCNCC2)cc1,.
O=C(Cn1c(=O)oc2ccccc21)NCC12CCCC=C1NC(=O)CC2 (stereo not given),.
COc1ccccc1CCN1CCC(CN(C)C(=O)CCc2ccccc2Cl)CC1,8.9µM
Cc1cc(N2CCCCC2)nc2ccc(NC(=O)CCC(=O)N3CCN(c4cccc(Cl)c4)CC3)cc12,11.2µM
Cc1ccc(C(=O)Nc2cc(-c3cn4cccnc4n3)ccc2C)cc1C,.
COc1cccc(CN2Cc3cc(NC(=O)Cc4ccccc4)ccc3OCC2=O)c1,.
COc1ccc(C(=O)N2CCCC3(C2)NC(=O)N(Cc2ccc(C)cc2)C3=O)cc1OC (stereo not given),.
Cc1ccc([S+](=O)([O-])N2CCC(c3nn(-c4ccc(F)cc4)c(=O)[nH]3)CC2)cc1,8.9µM
O=C1CN(C(=O)Cc2ccccc2)C(c2ccc(F)cc2)c2cc(Br)ccc2N1 (stereo not given),.
COc1ccc(-c2noc(C(=O)O)c2[C@@H](C)NS(=O)(=O)CC(C)C)cc1,.
Cc1ccc(-c2nnc(Nc3ccc(Br)cc3)c3ccccc23)cc1S(=O)(=O)N1CCN(C)CC1,5.6µM
CCC1CCCCN1CCCNC(=O)CCc1cc2cc(OC)ccc2[nH]c1=O (stereo not given),.
O=C1NC(=NC2CCCCC2)C2(CCN(Cc3ccc(F)cc3)CC2)N1c1cccnc1,.
CC(=O)N1CCC2(CC1)CN(C(=O)CCCNC(N)=O)Cc1ccccc1O2,.
CSc1ccc(CCNC(=O)c2ccc3c(c2)c(C)c(C)n3Cc2ccc(F)cc2)cc1,.
SMILES,Pf Dd2 growth
CCOc1ccccc1C1NC(=O)N(CC(=O)Nc2cccc(C(C)C)c2)C2=C1C(=O)OC2 (stereo not given),.
CCOc1ccccc1CN1CCC2(CCN(C(=O)Cc3ccccn3)CC2)Oc2ccccc21,11.2µM!
Cc1ccc(-n2ncc(C(=O)NCc3ccccn3)c2C2CCN(C(=O)OC(C)(C)C)CC2)c(C)c1,.
Cc1ccc(S(=O)(=O)N2CCN(Cc3cc(=O)n4nc(-c5ccccc5Cl)sc4n3)CC2)cc1,.
O=C(CC1CCCCC1)N1CCC2(CC1)NC(=O)N(c1ccccc1)N2,.
COc1ccc2[nH]c3c(c2c1)CCN(C)C31CCN(C(=O)c2ccsc2)CC1,.
Cc1ccc(-n2cc(CN3CCN(C)C(CCO)C3)cn2)cc1 (stereo not given),.
O=C1OC[C@@H]2CCN(Cc3ccccc3Cl)Cc3ccc(F)cc3N12,.
CCCC(=O)Nc1nc2c(s1)CC(C(C)(C)C)CC2 (stereo not given),13µM
CC(=O)N1CC2(Cc3ccccc3CN2C(C)=O)C1,.
CC(=O)c1ccc(N2CCN(S(=O)(=O)c3ccc4[nH]c5c(c4c3)CCCCC5)CC2)cc1,.
COc1ccccc1Cc1nc2ccccc2[nH]c1=O,.
CCOC(=O)c1[nH]c(C)c(CCC(=O)Nc2cc(C)ccc2OC)c1C,.
O=C(c1ccc(Oc2ccc(CN3CCCC3)cc2F)nc1)N1CCCCC1,7.1µM
COc1nc2nc(CCc3ccccc3)n(C)c2cc1-c1ccncc1,.
Cc1cc(C[C@@H]2COC[C@@H]2NC(=O)c2cc(=O)n(-c3ccccc3)[nH]2)on1,.
CN1C(=O)CCCCC1C(=O)N1CCc2ccccc2C1 (stereo not given),.
O=S(=O)(NCC1(COc2cnccn2)C[C@@H](O)[C@@H](O)C1)c1ccc(F)cc1 (stereo not given in full),.
CCn1ccc(C(=O)N2[C@@H]3CC[C@H]2CC(NC(=O)c2ccncc2)C3)n1 (stereo not given in full),.
C#CCN(C)C(=O)[C@@H]1CCCN1C1(C(=O)NC)CCCCC1,.
O=C(NCCc1ccccc1)c1ccc2nc(CCc3ccccc3)oc2c1,.
COc1ccc(CN(C(=O)c2ccco2)c2ccc(CC(=O)NCCc3ccccc3)cc2)cc1,4µM
NCCc1ccc(CN2CCC(Oc3ncccn3)CC2)cc1,.
COc1cccc2c1Oc1nc(-c3ccccc3)nc(SCC(=O)N3CCCCC3)c1C2,.
COc1cc(Cl)c(C)cc1NC(=O)c1cn(CC(C)C)c(=O)c2cc(OC)c(OC)cc12,.
